HSF1 inhib: HSF1 inhibition; NIH3T3-HGL HSE-luciferase, MG132-induced, luminescence 8 h; hits give low values; activity change, negative = inhibition, % at 7.5 µM (by protocol); 300,000 compounds, 0.77% hits;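 active = more than half of replicate wells show activity change below -50%, luminescence cut by over half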;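 also: luciferase reports HSF-1 transcriptional activity via heat shock element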
HSF1 activator: increases HSF-1 driven luciferase reporter signal. NIH3T3-HGL HSF-1 luciferase reporter, MG132, 8 h; 100% = twice DMSO control signal. activation, % at 9 µM. 300,000 compounds, 1.7% hits. AID 504408;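 active = mean replicate activation of at least 50% with a set share of replicates each reaching 50%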
HSP90 inh: blocks HSP90-mediated luciferase refolding in reticulocyte lysate. AID 1789. 290,000 compounds, 0.91% hits. Rabbit reticulocyte lysate, luciferase refolding luminescence, 3 h. inhibition, % at 5.6 µM;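 active = inhibition above the screen-wide mean plus 3 SD, computed separately per campaign, cut at about 16% in these data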;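 also: inhibitors lower the luminescence because luciferase stays unfolded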
MPTP block: inhibitors of mitochondrial permeability transition pore. isolated mouse mitochondria, Ca2+ swelling absorbance, 30 min. inhibition, % at 10 µM. 360,000 compounds, 1.4% hits;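 active = inhibition of 50% or more, scaled per plate between neutral and stimulator controls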
dFosB act-1: activators of mouse delta FosB homodimer; activation, % at 25 µM; 340,000 compounds, 0.99% hits; purified delta FosB, TAMRA-CDK5 oligo fluorescence polarization; percent of positive-control signal above neutral wells; P13346; AID 493131;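 active = mean activation above about 17%, with every replicate also reaching it, limit read from the data, passing the limit was not always enough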
Target sequence (P13346 whole entry, looked up): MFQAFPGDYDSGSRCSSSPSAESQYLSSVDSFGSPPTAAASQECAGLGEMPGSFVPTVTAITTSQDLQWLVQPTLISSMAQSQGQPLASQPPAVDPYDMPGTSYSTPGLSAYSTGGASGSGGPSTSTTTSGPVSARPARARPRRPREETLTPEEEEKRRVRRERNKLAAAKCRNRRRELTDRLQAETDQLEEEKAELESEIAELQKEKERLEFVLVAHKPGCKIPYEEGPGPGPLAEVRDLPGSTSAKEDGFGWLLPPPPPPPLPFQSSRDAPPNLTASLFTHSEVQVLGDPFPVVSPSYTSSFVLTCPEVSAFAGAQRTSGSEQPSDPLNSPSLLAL
Platelet DG rel: modulates dense granule release in human platelets; 300,000 compounds, 0.22% hits; human platelet-rich plasma, SFLLRN dense granule ATP release, luminescence; inhibition, %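 (compounds screened at 7.5 µM in platelet-rich plasma)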;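 active = mean replicate score, as percent of positive control, at or above 50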
dFosB act-2: enhances mouse delta FosB homodimer binding to DNA. shares compounds with dFosB act-1. purified delta FosB, TAMRA-CDK5 oligo fluorescence polarization; normalised: neutral wells 0, positive control 100. activation, % at 24.9 µM. 2,400 tested, under 10 active;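 active = highest replicate activation at or above 34% and every replicate reaching that threshold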;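 also: higher polarization means more probe DNA bound by delta FosB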
Large screens that a line does not name were inactive (follow-up assays come after a bar, where shown). This is a sample that favours compounds with a hit; in the whole collection about 4.9% have one here.

Cc1[nH]n(-c2ccccc2)c(=O)c1C(c1ccccc1C(=O)O)c1c(C)[nH]n(-c2ccccc2)c1=O	none
CCOC(=O)Cn1c(=NC(=O)c2sc3ccccc3c2Cl)sc2cc(S(N)(=O)=O)ccc21	dFosB act-1 92 (no result: HSF1 inhib, HSF1 activator) | dFosB act-2 inactive
CC(COc1ccc(/C=C/c2ccccc2)cc1)[N+](C)(C)C (configuration not stated)	none (no result: HSF1 inhib, HSF1 activator, HSP90 inh, Platelet DG rel)
CCOc1ccccc1C(=O)NCC(=O)OCC(=O)c1ccc2c(c1)OCCO2	dFosB act-1 17.9 | dFosB act-2 inactive
O=C(OCC(O)C(O)C(O)C(SCc1ccccc1)SCc1ccccc1)c1ccccc1 (configuration not stated)	dFosB act-1 22.8 (no result: HSF1 inhib, HSF1 activator, HSP90 inh, Platelet DG rel) | dFosB act-2 inactive
Nc1nonc1C(=O)NCCNCc1ccccc1OCc1ccccc1F	none
Cc1csc(NC(=O)CSc2nsc(SCC(=O)Nc3nc(C)cs3)c2C#N)n1	dFosB act-1 25 | dFosB act-2 inactive
Cn1c(=O)c2c(nc(SCCCC#N)n2Cc2c(F)cccc2Cl)n(C)c1=O	none
COCCCNC(=O)c1ccc2c(=O)n(Cc3ccc(Cl)cc3)c(=S)[nH]c2c1	none
COc1ccc(N(C(=O)c2snc(C(N)=O)c2N)C(C(=O)NC2CCCC2)c2cccs2)cc1OC (configuration not stated)	dFosB act-1 36.7 | dFosB act-2 inactive
Fc1ccc(-c2csc(NC(=S)Nc3ccccc3)n2)cc1	none
CN(C(=O)COC(=O)/C=C/c1ccc2ccccc2n1)c1c(N)n(Cc2ccccc2)c(=O)[nH]c1=O	dFosB act-1 23 (no result: HSF1 inhib, HSF1 activator, HSP90 inh, Platelet DG rel) | dFosB act-2 inactive
N#Cc1ccsc1NC(=O)c1cnccn1	none
Cc1ccc(-c2csc(N3CCC(C(N)=O)CC3)n2)cc1	none (no result: HSF1 inhib, HSF1 activator, HSP90 inh, Platelet DG rel)
Cc1cc(C)c2nc(NCCCNC(=S)NCCCN(C)C)c(C#N)cc2c1	dFosB act-1 32 | dFosB act-2 inconclusive
CN(C)CCCNc1ncnc2sc(-c3ccccc3)cc12	dFosB act-1 27 | dFosB act-2 inactive
COc1ccccc1/C=C1\SC(=O)N(CCC(=O)NNC(=O)c2ccccc2Cl)C1=O	dFosB act-1 20.8 | dFosB act-2 inactive
Cc1cccc(CSc2nc3ccncc3n2CC(=O)Nc2cc(C)cc(C)c2)c1	dFosB act-1 32.9 | dFosB act-2 inactive
O=C(CCC(=O)c1ccc(Oc2ccccc2)cc1)Nc1cccc(Cl)c1	dFosB act-1 26 | dFosB act-2 inactive
Cc1c(C(=O)N2CCN(C3CCS(=O)(=O)C3)CC2)oc2ccc(Cl)cc12 (configuration not stated)	none (no result: HSF1 inhib, HSF1 activator, HSP90 inh, Platelet DG rel)
Cc1cc([N+](=O)[O-])cc(/C=N\NC(=O)C2COc3ccccc3O2)c1O (configuration not stated)	none
O=C(Nc1cc(Cl)ccc1-n1cncn1)c1ccc(Br)o1	dFosB act-1 36.1 (no result: HSP90 inh) | dFosB act-2 inactive
CSc1ncnc2ncn(C)c12	none (no result: HSF1 inhib, HSF1 activator, HSP90 inh, Platelet DG rel)
CCOc1cc2[nH]c(=S)n(CCC(=O)NC3CCCCC3)c(=O)c2cc1OCC	none (no result: HSF1 inhib, HSF1 activator, HSP90 inh, dFosB act-1, Platelet DG rel)
Cc1ccc(S(=O)(=O)Nc2ccc3c(c2)CC(=O)N([C@H](C)CO)C[C@@H](C)[C@H](CN(C)Cc2ccc(-c4ccccc4)cc2)O3)cc1	dFosB act-1 28 (no result: HSF1 inhib, HSF1 activator, HSP90 inh, Platelet DG rel) | dFosB act-2 inactive
CCCCC[C@@H](/C=C/C1C(=O)C=C[C@H]1C/C=C\CCCC(=O)O)OC(C)=O (some centres not stated)	none (no result: HSF1 inhib, HSF1 activator, HSP90 inh, Platelet DG rel)
Cc1sc2ncnc(N3CCC(C(=O)Nc4nc(-c5ccc(F)cc5)cs4)CC3)c2c1C	dFosB act-1 18 (no result: HSP90 inh) | dFosB act-2 inactive
O=C(Nc1ccccc1)c1nc[nH]c1C(=O)NCCNC(=O)c1[nH]cnc1C(=O)Nc1ccccc1	dFosB act-1 37 (no result: HSF1 inhib, HSF1 activator, HSP90 inh, Platelet DG rel) | dFosB act-2 inactive
Cc1cc(OCC(=O)OCC(=O)NCC2CCCO2)ccc1Cl (configuration not stated)	none (no result: HSF1 inhib, HSF1 activator, HSP90 inh, Platelet DG rel)
O=C(NC(=S)Nc1cccc(NC(=O)c2ccc(Cl)cc2Cl)c1)c1cccs1	dFosB act-1 44 | dFosB act-2 inactive
CC(C)(C)c1ccc(S(=O)(=O)NC(=O)C2(C)CCN2C(=O)C2(c3ccccc3)CC2)cc1 (configuration not stated)	none (no result: HSF1 inhib, HSF1 activator, HSP90 inh, dFosB act-1, Platelet DG rel)
Cc1cc(C(=O)N/N=C/c2cccc(OC(=O)c3cccc(Br)c3)c2)n[nH]1	dFosB act-1 29.5 (no result: HSF1 inhib, HSF1 activator, Platelet DG rel) | dFosB act-2 inactive
CCn1cc(CN2CCC(Oc3ccc(C(=O)N4CCCCC4)cc3)CC2)cn1	none
Cc1nnc(NC(=O)Nc2cccc(Cl)c2)s1	none
CCCCC(=O)Nc1nnc(S(=O)(=O)N(CC)c2ccccc2)s1	dFosB act-1 18.0 | dFosB act-2 inactive
CC1CCN(S(=O)(=O)c2ccc(NC(=O)Cn3nnc(-c4ccccc4F)n3)cc2)CC1	dFosB act-1 78 | dFosB act-2 inactive
CC(=O)Nc1ccc(NC(=O)C(C)OC(=O)c2cccc(S(=O)(=O)N3CCCCC3)c2)cc1 (configuration not stated)	dFosB act-1 32 | dFosB act-2 inactive
Cc1cccc(OCC(=O)NNC(=O)Nc2cccc(Cl)c2)c1C	dFosB act-1 18 | dFosB act-2 inactive
CCC(=O)NC1=C(NC(C)c2ccccc2)C(=O)c2ccccc2C1=O (configuration not stated)	none
CCNC(=S)NNC(=O)c1csc2c1CCC(C)C2 (configuration not stated)	none
COc1ccc(-c2cc(C(=O)Nc3nc4c(C)cccc4s3)c3ccccc3n2)cc1OC	dFosB act-1 39 | dFosB act-2 inactive
O=C(Cn1ncc2c([nH]c3ccccc32)c1=O)NCCc1ccccc1	dFosB act-1 43.5 | dFosB act-2 inactive
COc1ccc(C(C)=O)cc1CSc1nc2ccccc2c(=O)n1-c1cccc(C)c1	dFosB act-1 25 | dFosB act-2 inactive
CCC(=O)c1ccc(OCc2ccccc2)c(OC)c1	none
Cc1nn(Cc2ccc(F)cc2)c2sc(C(=O)Nc3nccs3)cc12	dFosB act-1 49 | dFosB act-2 inactive
CC1(C(=O)NS(=O)(=O)c2cccs2)CCN1C(=O)Cc1ccccc1 (configuration not stated)	none (no result: HSF1 inhib, HSF1 activator, HSP90 inh, dFosB act-1, Platelet DG rel)
CCCNC(=O)[C@@H]1CCCN1C(=O)[C@@H]1Cc2ccccc2CN1	none
CC(=O)OC1(C(C)=O)CCC2C3CC(Cl)C4=CC(=O)CCC4(C)C3CCC21C (configuration not stated)	none (no result: HSF1 inhib, HSF1 activator, HSP90 inh, Platelet DG rel)
O=C(COC(=O)c1ccc(Br)o1)NC1CCCc2ccccc21 (configuration not stated)	none (no result: HSF1 inhib, HSF1 activator, HSP90 inh, Platelet DG rel)
Cc1cccc(C)c1NC(=O)CSc1nc(C2CC2)nc2ccccc12	dFosB act-1 20 | dFosB act-2 inactive
O=C(c1cc(COc2ccc3ncccc3c2)on1)N1CCCC(O)C1 (configuration not stated)	none
COc1cccc(/C=N/NC(=O)c2nnn(-c3nonc3N)c2CN(C)C2CCCCC2)c1	none (no result: HSF1 inhib, HSF1 activator, HSP90 inh, dFosB act-1, Platelet DG rel)

From PubChem
